{"source": "PubChem BioAssay AID2099", "about": "(Broad Institute, 2009)", "note": "Screen size: about 330,000 compounds; about 230 (0.07%) were called active.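 The calls were made as follows: active = more than half of a compound's replicate wells show inhibition beyond 50%, single wells judged on their own value; inconclusive = some, but no more than half, of replicates pass 50% inhibition; inactive = no replicate passes 50% inhibition.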 What follows is part of a selection rich in actives, with near analogues and random picks from the rest.", "data": [{"biological_target": "Lysine-specific demethylase 4C (Homo sapiens) (UniProt Q9H3R0)", "sequence (Q9H3R0 1-420 limits assumed)": "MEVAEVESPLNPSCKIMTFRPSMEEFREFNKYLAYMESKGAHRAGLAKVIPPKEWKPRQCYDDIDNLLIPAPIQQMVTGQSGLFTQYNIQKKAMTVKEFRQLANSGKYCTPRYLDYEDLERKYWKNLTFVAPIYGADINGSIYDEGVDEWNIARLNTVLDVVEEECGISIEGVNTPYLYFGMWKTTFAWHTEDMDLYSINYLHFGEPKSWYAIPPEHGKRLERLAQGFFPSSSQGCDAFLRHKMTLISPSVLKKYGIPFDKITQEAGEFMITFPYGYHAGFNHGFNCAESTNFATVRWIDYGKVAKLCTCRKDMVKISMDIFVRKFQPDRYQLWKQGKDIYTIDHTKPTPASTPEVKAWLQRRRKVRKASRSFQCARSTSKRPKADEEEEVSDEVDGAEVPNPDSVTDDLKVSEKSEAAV", "assay": "inhibitors of GASC-1 histone demethylase, primary screen, biochemical, fluorescence, DELFIA europium (AID 2099);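 also: signal counts dimethyl H3K9 product captured on neutravidin plate; 0% = median of DMSO wells and 100% = 0.3 times that DMSO median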", "conditions": "GST-JMJD2C(1-420) H3K9me3 demethylation, at 2.35 µM, hits give high values", "values": [{"molecule": "CCOc1ccccc1NC(=O)NC1CCCCCCC1", "inhibition": "3.73% (inactive)"}, {"molecule": "COc1ccccc1CNC(=O)COC(=O)c1cccs1", "inhibition": "-6.88% (inactive)"}, {"molecule": "O=C(OCC1O[C@@H](OC(=O)c2cc(O)c(O)c(O)c2)[C@@H](OC(=O)c2cc(O)c(O)c(O)c2)[C@@H](OC(=O)c2cc(O)c(O)c(O)c2)[C@@H]1OC(=O)c1cc(O)c(O)c(O)c1)c1cc(O)c(O)c(O)c1", "note": "(stereo partly drawn)", "inhibition": "97.3% (active)"}, {"molecule": "CC1=C(C(=O)N(C)C)C(c2ccccc2OC(F)F)NC(=O)N1", "note": "(stereo not drawn)", "inhibition": "6.88% (inactive)"}, {"molecule": "COc1ccccc1OCC(=O)Nc1c2c(nn1-c1ccc(F)cc1)CS(=O)(=O)C2", "inhibition": "-10.7% (inactive)"}, {"molecule": "O=C(Nc1ccc(S(=O)(=O)Nc2ccccn2)cc1)c1ccccc1", "inhibition": "-2.52% (inactive)"}, {"molecule": "CC(C)N(Cc1nnc(-c2ccc(Cl)cc2)o1)C(=O)C1=COCCO1", "inhibition": "0.031% (inactive)"}, {"molecule": "Cc1nn(Cc2ccc(F)cc2)c(C)c1NC(=O)c1noc2c1CCc1ccccc1-2", "inhibition": "-8.11% (inactive)"}, {"molecule": "CC1CCN(C(=O)/C(=C\\c2ccccc2F)NC(=O)c2ccccc2)CC1", "inhibition": "0.57% (inactive)"}, {"molecule": "O=c1ccc2c(-c3ccccc3S(=O)(=O)O)c3ccc(O)c(O)c3oc-2c1O", "inhibition": "79.5% (active)"}, {"molecule": "CCOc1cc(CN2CCCC(CO)(Cc3ccc(F)cc3F)C2)ccc1OC", "note": "(stereo not drawn)", "inhibition": "-2.58% (inactive)"}, {"molecule": "COc1ccccc1C(=O)Nc1cccc(C(=O)N2CCOCC2)c1", "inhibition": "4.92% (inactive)"}, {"molecule": "Cc1cc(NC(=O)Nc2c[nH]c(=O)[nH]c2=O)ccc1Br", "inhibition": "53.4% (active)"}, {"molecule": "CCc1ccc(N2CC(O)=C(c3nc4ccccc4c(=O)[nH]3)C2=N)cc1", "inhibition": "-0.372% (inactive)"}, {"molecule": "COc1ccc(CNC(=O)C(=O)N2CCC3(CC2)OCCN3S(=O)(=O)c2ccc(C)cc2)cc1", "inhibition": "28.1% (inactive)"}, {"molecule": "O=C(CN1CCCCCC1)Nc1ccc(Br)cc1Br", "inhibition": "7.23% (inactive)"}, {"molecule": "CCCCn1c(N)c(N(CC(C)C)C(=O)c2cccc(S(=O)(=O)N3CC(C)OC(C)C3)c2)c(=O)[nH]c1=O", "note": "(stereo not drawn)", "inhibition": "-2.81% (inactive)"}, {"molecule": "Cc1[nH]c(C)c(S(=O)(=O)N2CCN(c3cccc(C(F)(F)F)c3)CC2)c1C(=O)N1CCCCC1", "inhibition": "30% (inactive)"}, {"molecule": "COc1cc(CNCc2ccc3c(c2)OCO3)c([N+](=O)[O-])cc1OC", "inhibition": "1.62% (inactive)"}, {"molecule": "COc1cccc2cc(C(=O)NCc3ccc(C)cc3)c(=N)oc12", "inhibition": "0.845% (inactive)"}, {"molecule": "Cc1ccc2nc(C)c3c(c2c1)N(c1ccccc1)CC3", "inhibition": "0.549% (inactive)"}, {"molecule": "CCC(C)(C(=O)NC1CCCCC1)N(C)C(=O)c1ccc2c(c1)OCO2", "note": "(stereo not drawn)", "inhibition": "10.3% (inactive)"}, {"molecule": "CCCCN(CCCC)CCNC(=O)CN1C(=O)COc2ccc(S(=O)(=O)N3CCOCC3)cc21", "inhibition": "-8.15% (inactive)"}, {"molecule": "CCCN(CCC)C(=O)C1c2ccccc2Oc2ccccc21", "inhibition": "8.4% (inactive)"}, {"molecule": "COc1ccc(-c2noc(CCCC(=O)NC3CCCC3)n2)cc1OC", "inhibition": "0.509% (inactive)"}, {"molecule": "Cc1ccsc1/C=N/n1c(=S)[nH]nc(C)c1=O", "inhibition": "-1.06% (inactive)"}, {"molecule": "O=C(NCc1ccc(F)cc1)C(c1ccccc1)N(C(=O)c1csnn1)C1CC1", "note": "(stereo not drawn)", "inhibition": "-35.4% (inactive)"}, {"molecule": "O=C1C=C(c2ccccc2)CCC1", "inhibition": "-14.3% (inactive)"}, {"molecule": "CC1CCCCC1NC(=O)Cn1cnc2c1c(=O)n(C)c(=O)n2C", "note": "(stereo not drawn)", "inhibition": "6.58% (inactive)"}, {"molecule": "Nc1nc(SCC(=O)Nc2cc(C(F)(F)F)ccc2Cl)[nH]c(=O)c1NC(=O)c1ccco1", "inhibition": "6.68% (inactive)"}, {"molecule": "CCCCn1c(N)c(N(CC)C(=O)/C=C/c2ccco2)c(=O)[nH]c1=O", "inhibition": "-4.8% (inactive)"}, {"molecule": "COc1cc(CN(C)Cc2nc3cc(C(F)(F)F)ccc3c(=O)[nH]2)ccc1OC(F)F", "inhibition": "-0.492% (inactive)"}, {"molecule": "C/C(=N\\NC(=O)COc1ccc(C)cc1[N+](=O)[O-])c1ccc2c(c1)OCCO2", "inhibition": "9.39% (inactive)"}, {"molecule": "Cc1ccccc1NC(=O)N1CCCC1C(=O)NCc1ccccc1", "note": "(stereo not drawn)", "inhibition": "5.47% (inactive)"}, {"molecule": "Cn1ccnc1-c1nnn(-c2ccc(F)cc2)n1", "inhibition": "1.58% (inactive)"}, {"molecule": "Cc1ccc(NC(=O)Cn2cnc3c(OCc4ccccc4)ncnc32)cc1C", "inhibition": "3.36% (inactive)"}, {"molecule": "Cc1ccc(C)c(NC(=O)CCC(=O)N/N=C2/CC(=O)CC(C)(C)C2)c1", "inhibition": "3.28% (inactive)"}, {"molecule": "CCN1N=C(c2ccccc2)CCC1=O", "inhibition": "2.88% (inactive)"}, {"molecule": "CCOC(=O)c1sc(-c2cccc([N+](=O)[O-])c2)cc1N", "inhibition": "0.615% (inactive)"}, {"molecule": "CC(C)(C)NC(=O)NC(=O)CN1CCC(Cc2ccccc2)CC1", "inhibition": "-22.7% (inactive)"}, {"molecule": "O=C(c1ccc(S(=O)(=O)N2CCCC2)cc1)N1CCN(c2ccccc2F)CC1", "inhibition": "5.37% (inactive)"}, {"molecule": "COc1ccc(C)cc1NC(=O)CCCN1C(=O)NC(C)(C)C1=O", "inhibition": "-6.72% (inactive)"}, {"molecule": "CCCCc1ccc(S(N)(=O)=O)cc1", "inhibition": "1.85% (inactive)"}, {"molecule": "COc1ccccc1CCC(=O)NNC(=O)c1ccncc1", "inhibition": "-2.82% (inactive)"}, {"molecule": "O=C(COC(=O)c1ccccc1NC(=O)c1ccco1)Nc1ccc2c(c1)OC(F)(F)O2", "inhibition": "-7.33% (inactive)"}, {"molecule": "CN(C)/C=N/c1cc(=O)n(C)c(=O)n1CC1CC1", "inhibition": "-0.734% (inactive)"}, {"molecule": "Cc1nn(C)c(Cl)c1CN1CCC(Oc2ccc(C(=O)N3CCCC3)cc2)CC1", "inhibition": "36.3% (inactive)"}, {"molecule": "CCC(CO)Oc1cc(NC(=O)c2cccc3ccccc23)c2ncn(C(C)C)c2c1", "note": "(stereo not drawn)", "inhibition": "51.8% (active)"}, {"molecule": "COc1ccc(C)cc1S(=O)(=O)Nc1cc2c3c(c1)CCC(=O)N3CCC2", "inhibition": "-0.171% (inactive)"}, {"molecule": "CCc1ccc[n+](-c2nc([O-])sc2C=O)c1", "inhibition": "22.8% (inactive)"}, {"molecule": "Cc1nc2nc(SCC(=O)Nc3cccc(F)c3)[nH]c2cc1Br", "inhibition": "6.95% (inactive)"}, {"molecule": "CCc1c(C)nc2c(OC)cccc2c1Cl", "inhibition": "8.11% (inactive)"}, {"molecule": "Cc1ccc(NS(=O)(=O)c2ccc(F)cc2)nc1", "inhibition": "-1.74% (inactive)"}, {"molecule": "O=C(N1CCCCC1)N1CCN(C(=O)N2CCCCC2)CC1", "inhibition": "-0.997% (inactive)"}, {"molecule": "CCC(CO)Oc1cc(NCc2ccccc2)c2ncn(C3CCCC3)c2c1", "note": "(stereo not drawn)", "inhibition": "-1.07% (inactive)"}, {"molecule": "NS(=O)(=O)c1ccc(NC(=S)NNC(=O)c2cccs2)cc1", "inhibition": "0.859% (inactive)"}, {"molecule": "CN(C)S(=O)(=O)c1ccc(N2CCCC2=O)c([N+](=O)[O-])c1", "inhibition": "7.65% (inactive)"}, {"molecule": "CCOc1ccc(NC(=O)CN(C)CC(=O)NC(C)c2ccccc2)cc1OCC", "note": "(stereo not drawn)", "inhibition": "2.69% (inactive)"}, {"molecule": "CCc1cc2c(=O)n(-c3ccccc3)c(SCC(=O)O)nc2s1", "inhibition": "-0.0126% (inactive)"}, {"molecule": "CC(C)CN(C(=O)Cn1c(=O)cnc2ccccc21)C1CCS(=O)(=O)C1", "note": "(stereo not drawn)", "inhibition": "2.23% (inactive)"}, {"molecule": "O=c1c2sccc2nc(SCc2cc(=O)n3ccccc3n2)n1-c1ccc(Br)cc1", "inhibition": "-3.21% (inactive)"}, {"molecule": "CCOc1ccc(-c2noc(CCC(=O)NC3CCCC3)n2)cc1OC", "inhibition": "7.26% (inactive)"}, {"molecule": "COCc1cc(C)nc2sc3c(=O)n(-c4cccc5ccccc45)nnc3c12", "inhibition": "-7.85% (inactive)"}, {"molecule": "Cc1ccnc(NC(=O)CCNS(=O)(=O)c2ccc(C)c(C)c2)c1", "inhibition": "7.52% (inactive)"}, {"molecule": "CCc1ccc(-c2nnn(Cc3nn[nH]n3)n2)cc1", "inhibition": "57.7% (active)"}, {"molecule": "COCCCn1c(SCC(=O)Nc2oc(C)c3c(C)n[nH]c(=O)c23)nc2sc3c(c2c1=O)CCC3", "inhibition": "-6.89% (inactive)"}, {"molecule": "COc1cccc(COC(=O)C2CCN(S(=O)(=O)c3cccs3)CC2)c1OC", "inhibition": "-2.56% (inactive)"}, {"molecule": "Cc1cc(C)c(S(=O)(=O)N2CCOCC2)cc1C", "inhibition": "8.81% (inactive)"}, {"molecule": "CC(=O)NC1=NN(C(C)=O)C(C)(c2ccc(Cl)s2)S1", "note": "(stereo not drawn)", "inhibition": "-13.4% (inactive)"}, {"molecule": "NC(=O)c1ccc(N2CCOCC2)nc1", "inhibition": "-3.7% (inactive)"}, {"molecule": "CN(C(=O)CSc1cccc[n+]1[O-])C1CCCCC1", "inhibition": "-11.4% (inactive)"}, {"molecule": "O=C(NCc1ccccn1)c1cnc2sccn2c1=O", "inhibition": "-1.24% (inactive)"}, {"molecule": "CCOc1ncccc1C(=O)OCC(=O)Nc1cccc(S(=O)(=O)N2CCCCCC2)c1", "inhibition": "3.84% (inactive)"}, {"molecule": "C=CCSc1nc(Cc2ccc(Cl)cc2)nc2ccccc12", "inhibition": "-13.3% (inactive)"}, {"molecule": "C=CCN1C(=O)C(O)(CC(=O)c2ccc(Cl)cc2)c2ccccc21", "note": "(stereo not drawn)", "inhibition": "-1.48% (inactive)"}, {"molecule": "COc1cc2nc(CN(C)Cc3ccc(F)cc3)[nH]c(=O)c2cc1OC", "inhibition": "-7.12% (inactive)"}, {"molecule": "COc1ccccc1NC1=NC(c2ccc(Cl)cc2)N=C(N)N1", "note": "(stereo not drawn)", "inhibition": "0.933% (inactive)"}, {"molecule": "CC(C)C[C@@H](N)c1nnc(SCC(=O)c2ccc(Cl)cc2)o1", "inhibition": "-0.106% (inactive)"}, {"molecule": "CN(C(=O)c1ccccn1)c1nnc(-c2ccccn2)s1", "inhibition": "58.4% (active)"}, {"molecule": "COc1ccc(-c2nnc(SC(=O)N3c4ccccc4Sc4ccccc43)o2)cc1", "inhibition": "-0.278% (inactive)"}, {"molecule": "CC(=O)Nc1ccc(NC(=O)CCN2C(=O)C3CC=CCC3C2=O)cc1", "note": "(stereo not drawn)", "inhibition": "3.08% (inactive)"}, {"molecule": "O=C(O)C1CCN1C1CCCCC1", "note": "(stereo not drawn)", "inhibition": "-9.8% (inactive)"}, {"molecule": "O=C(CSc1nc(=O)n2ccccc2n1)Nc1ccc2c(c1)OCCO2", "inhibition": "-1.16% (inactive)"}, {"molecule": "O=C(COc1ccc(Cl)cc1Cl)NCCCNC(=O)c1cnccn1", "inhibition": "-5.15% (inactive)"}, {"molecule": "COc1ccc(CC(NC(C)=O)C(=O)N2CCN(C(=O)Nc3cccc(Cl)c3)CC2)cc1OC", "note": "(stereo not drawn)", "inhibition": "3.8% (inactive)"}, {"molecule": "Cc1cc(NC(=O)[C@H](C)NC(=O)c2ccco2)ccc1Br", "inhibition": "-9.73% (inactive)"}, {"molecule": "Cc1cc(C)n(CCNC(=O)CC2C(=O)NCCN2Cc2ccc(C)o2)n1", "note": "(stereo not drawn)", "inhibition": "-19.8% (inactive)"}, {"molecule": "CN1CCN(S(=O)(=O)c2cccc(C(=O)Nc3cccc(S(N)(=O)=O)c3)c2)CC1", "inhibition": "-5.59% (inactive)"}, {"molecule": "COc1cccc(OC)c1C(=O)OCC(=O)/C(C#N)=C(\\C)N", "inhibition": "-25.5% (inactive)"}, {"molecule": "O=C(c1cc2ccccc2s1)N1CCN(c2ccccn2)CC1", "inhibition": "-6.37% (inactive)"}, {"molecule": "O=C(N=C1SC2CS(=O)(=O)CC2N1c1ccccc1)c1ccccc1", "note": "(stereo not drawn)", "inhibition": "1.92% (inactive)"}, {"molecule": "O=C(/C=C/c1cccs1)c1cc(Cl)ccc1OC(=O)N1CCOCC1", "inhibition": "98.5% (inactive)"}, {"molecule": "COC(=O)C1C(=O)CC(C)(O)C(C(=O)OC)C1c1ccc2c(c1)OCO2", "note": "(stereo not drawn)", "inhibition": "-4.99% (inactive)"}]}]}
